Shown is part of a subset that was picked to be rich in hits.
LmPK inh: blocks Leishmania mexicana pyruvate kinase activity; Q27686; purified LmPK, Kinase-Glo ATP luminescence, 1 h; Potency, µM (titrated, usually from 57.5 µM), for the others: at the top dose activity change, negative = inhibition, actives largely listed as inhibitors; 290,000 tested, 0.37% active; further: potency means the concentration at half of the fitted maximal effect; on the % scale 0 is the no-effect control and ±100 the full control effect
Target sequence (Q27686 whole entry, looked up): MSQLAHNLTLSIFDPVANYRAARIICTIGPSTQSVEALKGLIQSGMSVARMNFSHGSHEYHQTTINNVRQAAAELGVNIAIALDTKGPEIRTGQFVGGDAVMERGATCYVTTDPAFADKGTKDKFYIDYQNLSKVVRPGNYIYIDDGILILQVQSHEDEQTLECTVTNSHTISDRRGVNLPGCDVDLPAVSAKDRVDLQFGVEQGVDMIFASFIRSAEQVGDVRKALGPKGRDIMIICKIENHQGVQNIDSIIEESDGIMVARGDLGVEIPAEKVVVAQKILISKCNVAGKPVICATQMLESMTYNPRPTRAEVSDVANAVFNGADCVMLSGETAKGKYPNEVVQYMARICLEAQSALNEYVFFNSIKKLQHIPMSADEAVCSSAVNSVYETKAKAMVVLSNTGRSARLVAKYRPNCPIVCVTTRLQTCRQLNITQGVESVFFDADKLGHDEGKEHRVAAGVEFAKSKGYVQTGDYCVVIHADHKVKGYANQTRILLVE
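In 50 mM imidazole pH 7.2 with 7 mM MgCl2, LmPK (0.1 nM) turned over PEP (0.5 mM) and ADP (0.1 mM) for 1 h at room temperature. Luciferase read-out of ATP.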
Cycloheximide cs: counter-screen for Shiga toxin inhibitors: cycloheximide protein synthesis inhibition; cell reporter, cycloheximide protein synthesis inhibition counterscreen; AID 2314; max response, %; 300,000 tested, 12% active; in the data active means max response mostly above about 13%, no sharp cut-off; inactive means mostly below about 14%; further: read at 38.3 µM for the half of the compounds with a filed dose; 0% is about no effect
TbPYK inhibitor: T. brucei pyruvate kinase inhibition | Q57TT1 | TbPYK enzyme, Kinase-Glo Plus ATP luminescence, 45 min | Potency, µM (titrated, usually from 76.8 µM), for the others: at the highest dose activity, negative = inhibition, hits mostly inhibitors | 410,000 tested, 0.12% active | AID 624173; further: potency means the concentration at half of the fitted maximal effect; on the % scale 0 is the no-effect control and ±100 the full control effect; nearly all actives have a fitted effect of over 50% in size
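TbPYK + substrate in 50 mM TEA pH 7.2, 100 mM KCl, 10 mM MgCl2, 0.05% BSA, 0.01% Tween-20; cpd pinned; ADP 130 uM final; 45 min RT; Kinase-Glo Plus 10 min; luminescence endpoint.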
RE007 growth inh: less growth of the S. pombe RE007 Vpr strain; S. pombe RE007 Vpr strain, BacTiter-Glo ATP luminescence, 24 h; Potency, µM (titrated, usually from 92.2 µM), for the others: top-dose activity change, negative = less growth, actives largely listed as inhibitors; 360,000 tested, 0.21% active; active means well fitted falling curve with a large enough effect; inconclusive means small, poorly fitted or top-dose-only effect; inactive means no such curve, though single readings can be large or run the other way; further: potency means the concentration at half of the fitted maximal effect; on the % scale 0 is the no-effect control and ±100 the full control effect; nearly all actives have a fitted effect of over 50% in size
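Fission yeast strain RE007, carrying one chromosomally integrated HIV-1 vpr copy, was seeded at OD 0.01 in PMG+AL medium with 23 nL pinned compound. After 24 h at 30 °C and 99% humidity, viability was read by BacTiter-Glo luminescence.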
Giardia FBPA inh: inhibitors of Giardia lamblia fructose-1,6-bisphosphate aldolase; Potency, µM (top dose mostly 59.6 µM), inactives show at the highest dose activity, negative = inhibition, most hits filed as inhibitors; 290,000 tested, 0.71% active; purified Giardia FBPA; further: potency means the concentration at half of the fitted maximal effect; on the % scale 0 is the no-effect control and ±100 the full control effect; nearly all actives have a fitted effect of over 55% in size
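40 nM FBPA preincubated 10 min at RT with compound (up to 57.5 uM final), then substrate plus GAPDH/TPI/NAD/arsenate coupling and diaphorase/resazurin added. Fluorescence read after 20 min at RT, 525/598 nm.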
Shiga inhibitor: blocks Shiga toxin action in Vero cells | Vero cells, Shiga toxin protein synthesis inhibition reporter | inhibition, % at 38.7 µM | 290,000 tested, 9.2% active; in the data active means inhibition mostly above about 28%, no sharp cut-off; inactive means mostly below about 43%; further: 0% is about no effect
* hit, by the source's call; ? = inconclusive; nt = not tested or not shown; [ ] = another dose, or the depositor's remark. Unless noted, the call rests on the fitted dose curve; in most records, active means well fitted curve in the direction sought with a large enough effect; inconclusive means small, poorly fitted or top-dose-only effect, or another doubt; inactive means no such curve, though single readings can be large; an effect the other way counts as inactive or inconclusive.

SMILES	LmPK inh	Cycloheximide cs	TbPYK inhibitor	RE007 growth inh	Giardia FBPA inh	Shiga inhibitor
COc1ccc2cc(-c3[nH]ncc3CN3CCCC3c3nonc3C)ccc2c1 (centres undefined)	-6%	35*	0%	-8%	-21%	51*
CN1c2ccccc2C(=O)N2CCc3c([nH]c4ccccc34)C21 (centres undefined)	nt	1	nt	nt	2%	23
C/C(=N\NC(=O)c1cc(-c2ccc(C)s2)[nH]n1)c1ccco1	-4%	39*	-2%	37%	1%	66*
c1ccc2sc(SSc3nc4ccccc4s3)nc2c1	nt	nt	-5%	nt	nt	nt
C=CCn1c(CCCOc2ccc(Cl)cc2Cl)n[nH]c1=S	-7%	19*	-19%	5%	3%	54*
COc1cccc(Oc2cc(Cl)nc(N)n2)c1	-3%	16*	3%	6%	0%	21*
COc1ccc([N+](=O)[O-])cc1NC(=O)C(C)OC(=O)/C=C/c1ccco1 (centres undefined)	1%	17*	-13%	nt	0%	36*
Cc1ccc(-n2c(SCC(=O)NCc3ccco3)nc3c(sc4ccccc43)c2=O)cc1	3%	53*	-1%	-7%	-3%	119*
COc1cc(OC)cc(-c2cc3nc(C)c(CCC(=O)NCc4ccc(Cl)cc4)c(C)n3n2)c1	nt	nt	-8%	nt	nt	nt
COc1cccc(CNC(=O)c2ccc(-n3c(C)cc4c3CCCC4)cc2)c1	nt	nt	3%	nt	nt	nt
CCOC(=O)c1c(C)[nH]c(C(=O)COC(=O)CNC(=O)c2ccccc2Cl)c1C	5%	56*	0%	-13%	10%	109*
COc1ccccc1OCC(=O)Nc1ccc2c(c1)OCO2	-2%	25*	2%	-16%	-10%	66*
O=C(Nc1ncc2c(n1)-c1ccccc1CC2)c1ccc(F)cc1	2%	-3	2%	24%	-6%	-7
COc1cc([N+](=O)[O-])ccc1NC(=O)CSc1nnc(C)c(C)n1	0%	3	0%	-4%	4%	-7
CC1(C)COC(/C=C/c2cccc([N+](=O)[O-])c2)=N1	-7%	34*	1%	-16%	1%	65*
NC1=C(Br)C(=O)c2ccccc2C1=O	-29%	31*	-6%	11µM*	?	81*
Cc1ccc(S(=O)(=O)c2nc(-c3ccco3)oc2SCc2ccccc2Cl)cc1	nt	nt	3%	nt	nt	nt
O=c1[nH]cnc2sc(-c3ccccc3)cc12	1%	56*	1%	-10%	2%	49
COc1ccc(Nc2ccc(OC)cc2)cc1	-12%	46*	8%	-24%	?	87*
CN1CCN(c2ccc(NC(=O)c3ccco3)cc2Cl)CC1	-3%	47*	-8%	-1%	0%	55
CCN(C(=O)COC(=O)c1cc(=O)[nH]c2ccccc12)C1CCS(=O)(=O)C1 (centres undefined)	-7%	0	3%	-5%	1%	-7
O=C(Nc1nc2c(s1)CCc1ccccc1-2)c1cccs1	5%	41*	-27%	2%	-10%	94*
O=C(Nc1nnc(-c2ccccc2)o1)c1ccc(Cl)cc1	5%	9	-3%	-27%	25%	-4
CCOC(=O)COc1ccccc1C(=O)c1cnn(-c2ccccc2)c1	-6%	59*	5%	8%	-4%	111*
COc1ccccc1N=C1SCC(=O)N1Cc1ccco1	0%	1	-3%	-16%	4%	14
SMILES	LmPK inh	Cycloheximide cs	TbPYK inhibitor	RE007 growth inh	Giardia FBPA inh	Shiga inhibitor
CN(C(=O)c1cc(-c2ccc3c(c2)OCO3)on1)c1ccccc1	-9%	34*	7%	-7%	4%	95*
COc1ccc(OCC(=O)Nc2ccc3c(c2)nc(CCNC(C)=O)n3C)cc1	4%	-1	-4%	-5%	-5%	-21
COc1cccc(/C=N/c2nc3ccccc3[nH]2)c1O	?	2	-5%	-24%	-20%	-11
Cc1ccc(-c2nc(COC(=O)C3=NN(c4ccccc4)C(=O)CC3)cs2)cc1	nt	nt	-1%	-3%	nt	nt
Cc1ccc2sc(N(CCCN(C)C)C(=O)c3nc4ccccc4s3)nc2c1C	1%	-13	-3%	-10%	-7%	-26
COc1cccc2c(C)cc3nnc(SCC(=O)Nc4ccc(C)cc4)n3c12	nt	nt	-12%	nt	nt	nt
CCN(CC)S(=O)(=O)c1ccc(NC(=O)c2cccs2)cc1	3%	16	2%	-2%	3%	1
N#Cc1nc(-c2ccc(F)cc2)oc1NCc1cccc2c1OCO2	3%	34*	1%	-1%	-10%	46
CN(C)c1ccnc(N(Cc2ccccc2)Cc2ccccc2)c1C#N	13%	29*	-9%	0%	-15%	50*
CC(C)C(=O)NC(c1ccco1)c1ccc2cccnc2c1O (centres undefined)	1%	1	-10%	-25%	?	36
CC12CCC(=O)N1C(C(=O)OCC(=O)Nc1ccc(C(F)(F)F)cc1)CS2 (centres undefined)	nt	nt	-4%	13%	nt	nt
Nc1nn(-c2ccccc2)nc1C(=O)OCc1ccccc1	7%	27*	-3%	-15%	-3%	48*
COc1ccc(OCc2cc(C(=O)N3C[C@H]4CC[C@H]3C4)no2)c(Cl)c1	-6%	36*	-8%	8%	nt	88*
c1ccc(Nc2ccnc(Nc3ccccc3)n2)cc1	-2%	53*	-8%	-11%	-16%	100*
CO[C@@H]1/C=C\CC(=O)N[C@@H](C)C(=O)OC[C@@H](OC)[C@H](C)CCCC(=O)OC[C@H]1C	nt	nt	nt	nt	-2%[12.9 µM]	nt
Cc1cc(O)c(C)c2sc(N)nc12	nt	-5	nt	nt	-16%	-9
NC(N)=Nc1nc2cc([N+](=O)[O-])ccc2o1	0%	15*	0%	-3%	-2%	27
COC(=O)c1cc(-c2ccc(OC)cc2)on1	-3%	-3	3%	-20%	5%	12
COc1cccc(-c2cnc(C(O)c3ccc(Cl)c(F)c3)[nH]2)c1 (centres undefined)	nt	nt	-4%	-12%	nt	nt
c1ccc(CCNc2ncnc3sccc23)nc1	-25%	35*	-8%	-16%	0%	73*
CC1CCC(=C(C#N)C(=O)Nc2cccc(Cl)c2)CC1 (centres undefined)	-5%	24*	1%	3%	nt	19
COCCNC(=O)c1cc(-c2ccc(OC)c(OC)c2)on1	-8%	20*	1%	3%	2%	18
COC(=O)C1=C(O)/C(=C\c2ccc(CNC(=O)C(=O)Nc3ccc(C)cc3)o2)N=C1C	3%	11	-1%	-13%	?	15
COc1ccc(-c2nnc(SCC(=O)N(C)C3CCCCC3)o2)cc1OC	nt	nt	-4%	nt	nt	nt
CCc1cc2cc(C(=O)Nc3ccc(C)cc3)sc2s1	5%	11	2%	11%	6%	22
